A number with no mark means an inactive call. For some assays here: Results with a measured potency or affinity are listed apart. Active and inactive are the calls of the source. Unless noted, how the calls were made is not given here.
Assays:
[1] = antimalarial activity against Dd2 strain (AID 2302;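 active means growth inhibition above 50% at the single 2 µM test dose, taken to imply half-maximal potency below 2 µM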;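 further: 0% = DMSO untreated growth and 100% = chloroquine plus artemisinin killed control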); conditions: P. falciparum Dd2 in RBCs, LDH growth readout, 72 h; at 2 µM; hits give high values
[2] = human hepatoma cell viability loss – ATP luminescence, cytotoxicity control for P. falciparum antimalarial project, primary screen (AID 2303;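 active means inhibition above 50%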;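 further: 0% = DMSO wells and 100% = digitonin-killed cells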); conditions: HepG2 viability, 24-48 h, at 10 µM, hits give high values
[3] = target: L-lactate dehydrogenase (Plasmodium falciparum (isolate CDC / Honduras)) (UniProt Q27743); assay: PfLDH activity inhibition – cell lysate, 3D7 strain, counter-screen for P. falciparum growth inhibition project (AID 2304);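 further: 0% = vehicle and 100% = reference inhibitor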; conditions: P. falciparum 3D7 crude extract, LDH APAD/NBT absorbance; at 2 µM; hits give high values
[4] = inhibition of 3D7 malaria parasite growth – strain 3D7 (AID 2306);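 further: 0% = DMSO wells and 100% = chloroquine plus artemisinin control wells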; conditions: P. falciparum 3D7 erythrocytic growth, LDH absorbance, 72 h; at 2 µM; hits give high values
[5] = target: Calcium-dependent protein kinase 1 (Plasmodium falciparum (isolate 3D7)) (UniProt P62344); assay: PfCDPK1 kinase inhibitors, biochemical, TCAMS library (AID 1159585; cut-off not given, nearly all actives have IC50 up to about 0.98 µM;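 further: inhibitors leave more ATP so luminescence rises with inhibition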); conditions: recombinant PfCDPK1, Kinase-Glo ATP depletion luminescence
[6] = target: Plasmodium falciparum protein kinase 6 (PK6, PF3D7_1337100) (UniProt Q8IDW1); assay: PfPK6 kinase inhibitors, biochemical, TCAMS library (AID 1159586); conditions: recombinant PfPK6, Kinase-Glo ATP depletion luminescence
[7] = target: Protein kinase 7 (PK7), Plasmodium falciparum 3D7 (PF3D7_0213400) (UniProt Q7YTF7); assay: inhibition of Plasmodium PK7 catalytic activity – biochemical, TCAMS antimalarial set, Kinase-Glo luminescence (AID 1159587); conditions: recombinant PfPK7, Kinase-Glo ATP depletion luminescence
[8] = target: Calcium-dependent protein kinase 4 (Plasmodium falciparum (isolate 3D7)) (UniProt Q8IBS5); assay: PfCDPK4 kinase inhibitors, biochemical, TCAMS library (AID 1159588; cut-off not given, nearly all actives have IC50 up to about 0.91 µM); conditions: recombinant PfCDPK4, Kinase-Glo ATP depletion luminescence
Calcium-dependent protein kinase 4 (Plasmodium falciparum (isolate 3D7)), sequence (Q8IBS5 whole entry, looked up): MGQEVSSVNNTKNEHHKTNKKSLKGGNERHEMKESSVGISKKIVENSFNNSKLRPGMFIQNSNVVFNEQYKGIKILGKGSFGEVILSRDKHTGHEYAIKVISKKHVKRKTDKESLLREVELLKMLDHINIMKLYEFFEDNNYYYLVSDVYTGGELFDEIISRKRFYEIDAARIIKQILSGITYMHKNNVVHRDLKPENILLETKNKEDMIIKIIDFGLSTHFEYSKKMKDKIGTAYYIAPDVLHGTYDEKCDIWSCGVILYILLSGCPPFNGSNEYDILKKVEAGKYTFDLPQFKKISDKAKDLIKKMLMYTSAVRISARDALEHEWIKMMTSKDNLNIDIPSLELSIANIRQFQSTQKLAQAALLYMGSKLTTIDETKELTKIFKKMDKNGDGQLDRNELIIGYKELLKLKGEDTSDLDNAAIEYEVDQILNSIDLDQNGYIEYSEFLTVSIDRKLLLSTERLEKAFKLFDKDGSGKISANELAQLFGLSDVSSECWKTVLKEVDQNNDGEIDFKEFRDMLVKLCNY

Calcium-dependent protein kinase 1 (Plasmodium falciparum (isolate 3D7)), sequence (P62344 whole entry, looked up): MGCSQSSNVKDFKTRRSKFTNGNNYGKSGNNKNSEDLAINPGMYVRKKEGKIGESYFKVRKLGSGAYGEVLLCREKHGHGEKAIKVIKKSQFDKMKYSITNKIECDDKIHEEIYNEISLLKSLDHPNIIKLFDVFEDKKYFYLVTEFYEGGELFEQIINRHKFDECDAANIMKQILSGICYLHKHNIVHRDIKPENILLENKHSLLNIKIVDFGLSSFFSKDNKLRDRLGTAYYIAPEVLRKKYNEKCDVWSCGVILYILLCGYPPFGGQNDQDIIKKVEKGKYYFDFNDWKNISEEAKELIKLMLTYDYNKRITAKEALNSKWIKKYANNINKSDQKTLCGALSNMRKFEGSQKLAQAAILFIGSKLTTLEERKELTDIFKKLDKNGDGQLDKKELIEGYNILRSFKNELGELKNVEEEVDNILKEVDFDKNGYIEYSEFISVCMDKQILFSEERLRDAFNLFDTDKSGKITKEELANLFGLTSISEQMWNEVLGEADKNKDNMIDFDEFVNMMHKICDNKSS
L-lactate dehydrogenase (Plasmodium falciparum (isolate CDC / Honduras)), sequence (Q27743 whole entry, looked up): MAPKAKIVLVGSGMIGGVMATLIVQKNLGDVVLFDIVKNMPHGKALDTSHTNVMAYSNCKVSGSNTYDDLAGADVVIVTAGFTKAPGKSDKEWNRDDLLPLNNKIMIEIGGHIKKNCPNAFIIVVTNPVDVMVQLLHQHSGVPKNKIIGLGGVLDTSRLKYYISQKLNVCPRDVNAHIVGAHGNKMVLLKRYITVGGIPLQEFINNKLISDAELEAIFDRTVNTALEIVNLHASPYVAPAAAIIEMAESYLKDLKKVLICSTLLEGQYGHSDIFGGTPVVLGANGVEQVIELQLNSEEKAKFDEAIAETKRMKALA
Protein kinase 7 (PK7), Plasmodium falciparum 3D7 (PF3D7_0213400), sequence (Q7YTF7 1-343): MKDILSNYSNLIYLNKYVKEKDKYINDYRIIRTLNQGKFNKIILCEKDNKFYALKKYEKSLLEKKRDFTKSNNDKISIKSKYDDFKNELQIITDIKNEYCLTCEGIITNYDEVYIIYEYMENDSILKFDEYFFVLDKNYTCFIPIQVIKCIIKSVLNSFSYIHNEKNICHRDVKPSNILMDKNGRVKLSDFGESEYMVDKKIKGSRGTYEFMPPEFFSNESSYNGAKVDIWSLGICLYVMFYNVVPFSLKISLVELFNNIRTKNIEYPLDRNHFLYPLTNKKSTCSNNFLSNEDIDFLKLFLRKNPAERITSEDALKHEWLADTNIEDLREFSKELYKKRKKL
Plasmodium falciparum protein kinase 6 (PK6, PF3D7_1337100), sequence (Q8IDW1 1-305): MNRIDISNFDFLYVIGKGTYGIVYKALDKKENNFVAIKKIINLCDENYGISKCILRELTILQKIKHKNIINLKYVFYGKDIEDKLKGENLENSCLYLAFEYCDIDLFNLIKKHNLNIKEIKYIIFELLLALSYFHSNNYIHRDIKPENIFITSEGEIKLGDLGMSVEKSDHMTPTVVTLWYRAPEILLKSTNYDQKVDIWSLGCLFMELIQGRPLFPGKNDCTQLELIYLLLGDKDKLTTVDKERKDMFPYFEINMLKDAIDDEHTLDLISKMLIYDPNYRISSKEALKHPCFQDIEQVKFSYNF

COc1ccc(Nc2nccc(N3CCC(NC(=O)Nc4ccc5c(c4)OCO5)C3)n2)cc1 (stereo unspecified)
growth inhibition [1]: 57% (active)
inhibition [2]: 27%
inhibition [3]: -2%
growth inhibition [4]: 98% (active)
outcome [5]: inactive
outcome [6]: inactive
outcome [7]: inactive
outcome [8]: inactive

O=C(NCCCCN1CCC(c2nc3ccccc3s2)CC1)c1cc2ccccc2[nH]1
growth inhibition [1]: 64% (active)
inhibition [2]: 43%
inhibition [3]: -5%
growth inhibition [4]: 86% (active)
outcome [5]: inactive
outcome [6]: inactive
outcome [7]: inactive
outcome [8]: inactive

Fc1ccc2nc(-c3ccc(-c4cccc(CN5CCN(c6ccncc6)CC5)c4)cc3)[nH]c2c1
growth inhibition [1]: 101% (active)
inhibition [2]: 66% (active)
inhibition [3]: -3%
growth inhibition [4]: 100% (active)
outcome [5]: inactive
outcome [6]: inactive
outcome [7]: inactive
outcome [8]: inactive

CCOCn1c(-c2ccccc2)cc2c3c(N)nc(N)nc3ccc21
growth inhibition [1]: 66% (active)
inhibition [2]: 62% (active)
inhibition [3]: -4%
growth inhibition [4]: 91% (active)
outcome [5]: inactive
outcome [6]: inactive
outcome [7]: inactive
outcome [8]: inactive

CN1CCN(CCCNCc2cccc(-c3ccc(CNCCc4ccccc4)cc3)c2)CC1
growth inhibition [1]: 20%
inhibition [2]: 36%
inhibition [3]: -9%
growth inhibition [4]: 100% (active)
outcome [5]: inactive
outcome [6]: inactive
outcome [7]: inactive
outcome [8]: inactive

O=C(NCCCCN1CCC(c2c[nH]c3ccccc23)CC1)c1ccc(-c2ccc(C(F)(F)F)cc2)cc1
growth inhibition [1]: 22%
inhibition [2]: 34%
inhibition [3]: -1%
growth inhibition [4]: 98% (active)
outcome [5]: inactive
outcome [6]: inactive
outcome [7]: inactive
outcome [8]: inactive

N=c1n(CCN2CCCC2)c2ccccc2n1CC(O)c1ccc(Cl)c(Cl)c1 (stereo unspecified)
growth inhibition [1]: 6%
inhibition [2]: 36%
inhibition [3]: 5%
growth inhibition [4]: 100% (active)
outcome [5]: inactive
outcome [6]: inactive
outcome [7]: inactive
outcome [8]: inactive

Cc1ccc(Nc2nc(C)cc(Nc3cccc(C#N)c3)n2)cc1
growth inhibition [1]: 96% (active)
inhibition [2]: 14%
inhibition [3]: 4%
growth inhibition [4]: 101% (active)
outcome [5]: inactive
outcome [6]: inactive
outcome [7]: inactive
outcome [8]: inactive

O=C(Nc1ccc(Cl)c(Cl)c1)Nc1ccc2c(c1)CCNCC2
growth inhibition [1]: 37%
inhibition [2]: 13%
inhibition [3]: -1%
growth inhibition [4]: 86% (active)
outcome [5]: inactive
outcome [6]: inactive
outcome [7]: inactive
outcome [8]: inactive

Cc1nc2nc(N)nc(N)c2c(C)c1Cc1ccc(C#N)cc1
growth inhibition [1]: 4%
inhibition [2]: 69% (active)
inhibition [3]: 1%
growth inhibition [4]: 96% (active)
outcome [5]: inactive
outcome [6]: inactive
outcome [7]: inactive
outcome [8]: inactive

COc1ccc2nccc([C@@H](O)CN3CCC(NCCOc4ccc(F)cc4F)CC3)c2c1
growth inhibition [1]: 68% (active)
inhibition [2]: 13%
inhibition [3]: -5%
growth inhibition [4]: 101% (active)
outcome [5]: inactive
outcome [6]: inactive
outcome [7]: inactive
outcome [8]: inactive

COc1ccc(Cl)cc1N1CCN(CCCNC(=O)c2ccc(-c3nc4cc(Cl)c(C)cc4[nH]3)c(F)c2)CC1
growth inhibition [1]: 91% (active)
inhibition [2]: -1%
inhibition [3]: -6%
growth inhibition [4]: 99% (active)
outcome [5]: inactive
outcome [6]: inactive
outcome [7]: inactive
outcome [8]: inactive

O=C(/C=C/c1ccc(Cl)c(Cl)c1)NCCCCCN1CCC(C(=O)Nc2ccc(F)c(Cl)c2)CC1
growth inhibition [1]: -3%
inhibition [2]: 25%
inhibition [3]: 2%
growth inhibition [4]: 100% (active)
outcome [5]: inactive
outcome [6]: inactive
outcome [7]: inactive
outcome [8]: inactive

Cc1cc(-c2ccc(NC(=O)N3CCc4cc(Br)c(N5CCN(C)CC5)cc43)cc2)ccc1C#N
growth inhibition [1]: 56% (active)
inhibition [2]: 100% (active)
inhibition [3]: 0%
growth inhibition [4]: 99% (active)
outcome [5]: inactive
outcome [6]: inactive
outcome [7]: inactive
outcome [8]: inactive

Nc1ncc(OC2CCCCC2)c(N)n1
growth inhibition [1]: -1%
inhibition [2]: -4%
inhibition [3]: -1%
growth inhibition [4]: 94% (active)
outcome [5]: inactive
outcome [6]: inactive
outcome [7]: inactive
outcome [8]: inactive

Cc1ccc(-c2nnc(Nc3ccc(OCC(N)=O)cc3)c3ccccc23)cc1S(=O)(=O)NCC1CCCO1 (stereo unspecified)
growth inhibition [1]: 70% (active)
inhibition [2]: 0%
inhibition [3]: -2%
growth inhibition [4]: 92% (active)
outcome [5]: inactive
outcome [6]: inactive
outcome [7]: inactive
outcome [8]: inactive

COC(=O)c1ccc(NC(=O)Nc2ccc(Cn3ncc(N4CCCNCC4)c(Cl)c3=O)cc2)cc1
growth inhibition [1]: 43%
inhibition [2]: -1%
inhibition [3]: -1%
growth inhibition [4]: 83% (active)
outcome [5]: inactive
outcome [6]: inactive
outcome [7]: inactive
outcome [8]: inactive

O=S(=O)(NCCN1CCCC1)c1ccc(-c2cccc(CNCc3ccsc3)c2)s1
growth inhibition [1]: 43%
inhibition [2]: 42%
inhibition [3]: 0%
growth inhibition [4]: 90% (active)
outcome [5]: inactive
outcome [6]: inactive
outcome [7]: inactive
outcome [8]: inactive

O=C(NCc1ccccc1)Nc1ccc(-c2cccc(-c3nc4ccc(C(F)(F)F)cc4[nH]3)c2)cc1
growth inhibition [1]: 23%
inhibition [2]: 56% (active)
inhibition [3]: -1%
growth inhibition [4]: 97% (active)
outcome [5]: inactive
outcome [6]: inactive
outcome [7]: inactive
outcome [8]: inactive

CC1(C)N=C(N)N=C(N)N1OCCCc1ccc(Cl)cc1Cl
growth inhibition [1]: 95% (active)
inhibition [2]: 54% (active)
inhibition [3]: 0%
growth inhibition [4]: 95% (active)
outcome [5]: inactive
outcome [6]: inactive
outcome [7]: inactive
outcome [8]: inactive

Clc1cc(Cl)c2cc(CNCCCNc3ccc4ccccc4n3)[nH]c2c1
growth inhibition [1]: 54% (active)
inhibition [2]: 98% (active)
inhibition [3]: 3%
growth inhibition [4]: 99% (active)
outcome [5]: inactive
outcome [6]: inactive
outcome [7]: inactive
outcome [8]: inactive

CN1CCCC1CCCOC(=O)c1ccc(N)cc1 (stereo unspecified)
growth inhibition [1]: 2%
inhibition [2]: 8%
inhibition [3]: -2%
growth inhibition [4]: 101% (active)
outcome [5]: inactive
outcome [6]: inactive
outcome [7]: inactive
outcome [8]: inactive

Clc1ccc(CNc2nc(NCCc3cnc[nH]3)nc(Nc3ccc4c(c3)OCO4)n2)cc1
growth inhibition [1]: 6%
inhibition [2]: 8%
inhibition [3]: -2%
growth inhibition [4]: 84% (active)
outcome [5]: inactive
outcome [6]: inactive
outcome [7]: inactive
outcome [8]: inactive

CN(C)Cc1cc(Nc2ccnc3cc(Cl)ccc23)ccc1O
growth inhibition [1]: 100% (active)
inhibition [2]: 36%
inhibition [3]: -3%
growth inhibition [4]: 100% (active)
outcome [5]: inactive
outcome [6]: inactive
outcome [7]: inactive
outcome [8]: inactive

Nc1cccc(CNCc2ccc(-c3cccc(-c4nc5ccccc5[nH]4)c3)cc2)c1
growth inhibition [1]: 78% (active)
inhibition [2]: 12%
inhibition [3]: 6%
growth inhibition [4]: 103% (active)
outcome [5]: inactive
outcome [6]: inactive
outcome [7]: inactive
outcome [8]: inactive

O=C(c1c(-c2[nH]c3ccccc3c2C(=O)C(F)(F)F)[nH]c2ccccc12)C(F)(F)F
growth inhibition [1]: 99% (active)
inhibition [2]: 18%
inhibition [3]: 3%
growth inhibition [4]: 97% (active)
outcome [5]: inactive
outcome [6]: inactive
outcome [7]: inactive
outcome [8]: inactive

COCCCN=C(N)c1ccc(NC(=O)c2ccc(C(=O)Nc3ccc(C(N)=NCCCOC)cc3)cc2)cc1
growth inhibition [1]: 99% (active)
inhibition [2]: 33%
inhibition [3]: -2%
growth inhibition [4]: 100% (active)
outcome [5]: inactive
outcome [6]: inactive
outcome [7]: inactive
outcome [8]: inactive

O=C(Nc1ccccc1-c1ccccc1)C1CCCN1C(=O)Nc1ccc(Cl)cc1 (stereo unspecified)
growth inhibition [1]: 90% (active)
inhibition [2]: -6%
inhibition [3]: -4%
growth inhibition [4]: 96% (active)
outcome [5]: inactive
outcome [6]: inactive
outcome [7]: inactive
outcome [8]: inactive

COc1ccc(CNCc2cccc(-c3ccc(-c4nc5c(C)cccc5[nH]4)s3)c2)cc1
growth inhibition [1]: 65% (active)
inhibition [2]: 24%
inhibition [3]: 7%
growth inhibition [4]: 103% (active)
outcome [5]: inactive
outcome [6]: inactive
outcome [7]: inactive
outcome [8]: inactive

O=C(NCC1CCN(CC2CCCCC2)C1)c1cc(-c2cccc(Cl)c2)cs1 (stereo unspecified)
growth inhibition [1]: 8%
inhibition [2]: 51% (active)
inhibition [3]: 5%
growth inhibition [4]: 85% (active)
outcome [5]: inactive
outcome [6]: inactive
outcome [7]: inactive
outcome [8]: inactive

Cc1nnsc1C(=O)Nc1ccc(-c2cccc(-c3nc4ccc(F)cc4[nH]3)c2)cc1
growth inhibition [1]: 27%
inhibition [2]: 44%
inhibition [3]: 2%
growth inhibition [4]: 96% (active)
outcome [5]: inactive
outcome [6]: inactive
outcome [7]: inactive
outcome [8]: inactive

Cc1cccc2[nH]c(-c3ccc(-c4ccc(CNCc5cnn(-c6ccccc6)n5)cc4)cc3)nc12
growth inhibition [1]: 99% (active)
inhibition [2]: 35%
inhibition [3]: -4%
growth inhibition [4]: 101% (active)
outcome [5]: inactive
outcome [6]: inactive
outcome [7]: inactive
outcome [8]: inactive

COc1ccc(NC(=O)c2cn(-c3ccc(C(C)(C)C)cc3)nc2C)cc1N1CCN(C)CC1
growth inhibition [1]: 71% (active)
inhibition [2]: 33%
inhibition [3]: 0%
growth inhibition [4]: 96% (active)
outcome [5]: inactive
outcome [6]: inactive
outcome [7]: inactive
outcome [8]: inactive

Cc1cccc2[nH]c(-c3ccc(-c4ccc(C(=O)NCCN5CCCC5)cc4)s3)nc12
growth inhibition [1]: 13%
inhibition [2]: 20%
inhibition [3]: 3%
growth inhibition [4]: 100% (active)
outcome [5]: inactive
outcome [6]: inactive
outcome [7]: inactive
outcome [8]: inactive

Cc1ccc(NC(=O)c2nc(N3CCN(c4ccncc4)CC3)ccc2Cl)cc1F
growth inhibition [1]: 57% (active)
inhibition [2]: 51% (active)
inhibition [3]: -5%
growth inhibition [4]: 100% (active)
outcome [5]: inactive
outcome [6]: inactive
outcome [7]: inactive
outcome [8]: inactive

COc1ccc(-c2nonc2NC(=O)c2cccc(C)c2)cc1OC
growth inhibition [1]: 8%
inhibition [2]: 24%
inhibition [3]: -1%
growth inhibition [4]: 97% (active)
outcome [5]: inactive
outcome [6]: inactive
outcome [7]: inactive
outcome [8]: inactive

COc1ccc(CNCc2ccsc2)cc1-c1ccc(S(=O)(=O)NCCN2CCCC2)s1
growth inhibition [1]: 34%
inhibition [2]: 39%
inhibition [3]: -7%
growth inhibition [4]: 101% (active)
outcome [5]: inactive
outcome [6]: inactive
outcome [7]: inactive
outcome [8]: inactive

Source: PubChem BioAssay
